In PubChem BioAssay AID1159580 (chemical genetic matrix, 2015):
Where “and” joins values, the source holds several entries; their conditions need not be identical. Equal values may be shown once. Out of some 5,500 compounds screened, about 2,000 (36%) were called active. Inconclusive results (about 18%) are left out. No stated cut-off is given here; in the data, active means normalized growth mostly below about 0.91 (no sharp cut-off); inconclusive means no clear call, values can overlap the other calls; inactive means mostly above about 0.92. The list shows a part of the results.

Test: chemical genetic growth profiling, strain panel (AID 1159580);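 further: tested at 20 µM; growth read once vehicle control cultures reached saturation at 30 °C; 1 = growth at the plate median or of vehicle wells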
Conditions: growth OD

Measured: normalized growth

CC(C)NCC(O)c1ccc(O)c(O)c1 (stereo not given)
inactive: S. cerevisiae deletion strains, locus YJR075W, strain HOC1, stronger effect = lower value 1.01 and 1.02 | S. cerevisiae deletion strains, locus YKL009W, strain mrt4, stronger effect = lower value 0.979 | S. cerevisiae deletion strains, locus YKL068W, stronger effect = lower value 0.994 | S. cerevisiae deletion strains, locus YKL085W, strain MDH1 (second series), stronger effect = lower value 0.994 | S. cerevisiae deletion strains, locus YKL085W, strain MDH1, stronger effect = lower value 0.994 | S. cerevisiae deletion strains, locus YKL160W, strain elf1, stronger effect = lower value 0.966 | S. cerevisiae deletion strains, locus YKL190W, strain CNB1, stronger effect = lower value 0.996 | S. cerevisiae deletion strains, locus YKR001C, strain vps1, stronger effect = lower value 0.985 | S. cerevisiae deletion strains, locus YKR026C, strain gcn3, stronger effect = lower value 0.991 | S. cerevisiae deletion strains, locus YKR091W, strain srl3, stronger effect = lower value 0.996 | S. cerevisiae deletion strains, locus YLL001W, strain dnm1, stronger effect = lower value 0.955 | S. cerevisiae deletion strains, locus YLL026W, stronger effect = lower value 0.997 | S. cerevisiae deletion strains, locus YLL041C, strain sdh2, stronger effect = lower value 0.99 | S. cerevisiae deletion strains, locus YLR027C, strain aat2, stronger effect = lower value 1 | S. cerevisiae deletion strains, locus YLR039C, strain RIC1, stronger effect = lower value 1.08 | S. cerevisiae deletion strains, locus YLR058C, strain SHM2, stronger effect = lower value 1.01 | S. cerevisiae deletion strains, locus YLR102C, strain apc9, stronger effect = lower value 1 | S. cerevisiae deletion strains, locus YLR113W, strain HOG1, stronger effect = lower value 0.97 | S. cerevisiae deletion strains, locus YLR221C, strain rsa3, stronger effect = lower value 0.949 | S. cerevisiae deletion strains, locus YLR258W, strain gsy2, stronger effect = lower value 0.979 | S. cerevisiae deletion strains, locus YLR262C, strain YPT6 (second series), stronger effect = lower value 0.954 | S. cerevisiae deletion strains, locus YLR262C, strain YPT6, stronger effect = lower value 1.01 | S. cerevisiae deletion strains, locus YLR268W, strain sec22, stronger effect = lower value 1 | S. cerevisiae deletion strains, locus YLR320W, strain mms22, stronger effect = lower value 0.962 | S. cerevisiae deletion strains, locus YLR330W, strain CHS5, stronger effect = lower value 1.02 | S. cerevisiae deletion strains, locus YLR342W, strain FKS1 (second series), stronger effect = lower value 1.01 | S. cerevisiae deletion strains, locus YLR342W, strain FKS1, stronger effect = lower value 0.991 | S. cerevisiae deletion strains, locus YLR357W, strain rsc2, stronger effect = lower value 0.959 | S. cerevisiae deletion strains, locus YLR370C, strain arc18, stronger effect = lower value 0.977 | S. cerevisiae deletion strains, locus YLR371W, strain rom2, stronger effect = lower value 0.998 | S. cerevisiae deletion strains, locus YLR384C, strain iki3, stronger effect = lower value 0.996 | S. cerevisiae deletion strains, locus YLR418C, strain cdc73, stronger effect = lower value 0.986 | S. cerevisiae deletion strains, locus YML016C, strain PPZ1, stronger effect = lower value 1.01 | S. cerevisiae deletion strains, locus YML032C, strain rad52, stronger effect = lower value 0.989 | S. cerevisiae deletion strains, locus YML120C, strain ndi1, stronger effect = lower value 0.966 | S. cerevisiae deletion strains, locus YML124C, strain tub3, stronger effect = lower value 1 | S. cerevisiae deletion strains, locus YMR058W, strain fet3, stronger effect = lower value 0.991 | S. cerevisiae deletion strains, locus YMR078C, strain ctf18, stronger effect = lower value 1.01 | S. cerevisiae deletion strains, locus YMR125W, strain sto1, stronger effect = lower value 0.98 | S. cerevisiae deletion strains, locus YMR129W, stronger effect = lower value 0.991 | S. cerevisiae deletion strains, locus YMR205C, strain PFK2, stronger effect = lower value 0.971 | S. cerevisiae deletion strains, locus YMR223W, strain ubp8, stronger effect = lower value 0.99 | S. cerevisiae deletion strains, locus YMR231W, strain pep5, stronger effect = lower value 0.999 | S. cerevisiae deletion strains, locus YMR307W, strain GAS1, stronger effect = lower value 0.937 and 1.01 | S. cerevisiae deletion strains, locus YNL067W, strain RPL9B, stronger effect = lower value 1.01 | S. cerevisiae deletion strains, locus YNL071W, strain lat1, stronger effect = lower value 0.995 | S. cerevisiae deletion strains, locus YNL128W, strain TEP1, stronger effect = lower value 0.973 | S. cerevisiae deletion strains, locus YNL153C, strain GIM3, stronger effect = lower value 1 | S. cerevisiae deletion strains, locus YNL175C, strain NOP13, stronger effect = lower value 1.01 and 0.97 | S. cerevisiae deletion strains, locus YNL183C, strain NPR1, stronger effect = lower value 0.957 | S. cerevisiae deletion strains, locus YNL197C, strain WHI3, stronger effect = lower value 1.02 and 0.975 | S. cerevisiae deletion strains, locus YNL209W, strain ssb2, stronger effect = lower value 0.989 | S. cerevisiae deletion strains, locus YNL224C, strain SQS1, stronger effect = lower value 1 and 0.985 | S. cerevisiae deletion strains, locus YNL233W, strain BNI4, stronger effect = lower value 1.01 | S. cerevisiae deletion strains, locus YNL248C, strain rpa49, stronger effect = lower value 0.981 | S. cerevisiae deletion strains, locus YNL250W, strain rad50, stronger effect = lower value 0.985 | S. cerevisiae deletion strains, locus YNL271C, strain bni1, stronger effect = lower value 1 | S. cerevisiae deletion strains, locus YNL298W, strain CLA4, stronger effect = lower value 0.998 | S. cerevisiae deletion strains, locus YNL307C, strain MCK1, stronger effect = lower value 0.998 | S. cerevisiae deletion strains, locus YNL322C, strain KRE1 (second series), stronger effect = lower value 0.988 | S. cerevisiae deletion strains, locus YNL322C, strain KRE1, stronger effect = lower value 1.01 and 1 | S. cerevisiae deletion strains, locus YNR049C, strain mso1, stronger effect = lower value 0.995 | S. cerevisiae deletion strains, locus YNR052C, strain pop2, stronger effect = lower value 1 | S. cerevisiae deletion strains, locus YOL006C, strain TOP1, stronger effect = lower value 1.01 | S. cerevisiae deletion strains, locus YOL012C, strain htz1 0.826 | S. cerevisiae deletion strains, locus YOL147C, strain pex11, stronger effect = lower value 1 | S. cerevisiae deletion strains, locus YOR001W, strain rrp6, stronger effect = lower value 0.991 | S. cerevisiae deletion strains, locus YOR061W, strain CKA2, stronger effect = lower value 1.01 | S. cerevisiae deletion strains, locus YOR069W, strain VPS5, stronger effect = lower value 1.01 | S. cerevisiae deletion strains, locus YOR070C, strain gyp1, stronger effect = lower value 0.985 | S. cerevisiae deletion strains, locus YOR080W, strain dia2, stronger effect = lower value 0.992 | S. cerevisiae deletion strains, locus YOR083W, strain WHI5 (second series), stronger effect = lower value 0.998 and 0.969 | S. cerevisiae deletion strains, locus YOR083W, strain WHI5, stronger effect = lower value 0.981 | S. cerevisiae deletion strains, locus YOR106W, strain vam3, stronger effect = lower value 0.953 | S. cerevisiae deletion strains, locus YOR136W, strain idh2, stronger effect = lower value 0.997 | S. cerevisiae deletion strains, locus YOR144C, strain elg1, stronger effect = lower value 1 | S. cerevisiae deletion strains, locus YOR184W, strain ser1, stronger effect = lower value 1.01 | S. cerevisiae deletion strains, locus YOR231W, strain MKK1, stronger effect = lower value 0.952 | S. cerevisiae deletion strains, locus YOR265W, strain rbl2, stronger effect = lower value 0.996 | S. cerevisiae deletion strains, locus YOR270C, strain vph1, stronger effect = lower value 0.995 | S. cerevisiae deletion strains, locus YOR290C, strain snf2, stronger effect = lower value 0.939 | S. cerevisiae deletion strains, locus YOR316C, strain cot1, stronger effect = lower value 1.01 | S. cerevisiae deletion strains, locus YPL051W, strain arl3, stronger effect = lower value 0.967 | S. cerevisiae deletion strains, locus YPL055C, strain LGE1, stronger effect = lower value 1.01 | S. cerevisiae deletion strains, locus YPL078C, strain atp4, stronger effect = lower value 0.983 | S. cerevisiae deletion strains, locus YPL106C, strain sse1, stronger effect = lower value 0.929 | S. cerevisiae deletion strains, locus YPL240C, strain hsp82, stronger effect = lower value 0.976 | S. cerevisiae deletion strains, locus YPL241C, strain CIN2, stronger effect = lower value 0.994 | S. cerevisiae deletion strains, locus YPL256C, strain CLN2, stronger effect = lower value 0.99 | S. cerevisiae deletion strains, locus YPR119W, strain clb2, stronger effect = lower value 0.995 | S. cerevisiae deletion strains, locus YPR141C, strain kar3, stronger effect = lower value 0.992 | S. cerevisiae deletion strains, locus YPR163C, strain tif3, stronger effect = lower value 0.999 | S. cerevisiae deletion strains, locus YPR167C, strain met16, stronger effect = lower value 0.997 | S. cerevisiae deletion strains, strain wtn01, stronger effect = lower value 0.993 | S. cerevisiae strains, strain wild type, stronger effect = lower value 0.994
